We go through eight compounds from the supplement of paper PMC9262897, “Low-cost anti-mycobacterial drug discovery using engineered E. coli” (Nature Communications, 2022).

What all share (assay): growth (OD600 after 10 h); higher = more growth (less inhibition)
In test [1] the test system is E. coli TESEC Alr+ wild-type control. The note with it: compound 0.1 mM; raw OD600 reference: median of DMSO wells 0.241, cell-free background 0.041. The procedure: (§1)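 TESEC Mtb Alr E. coli, or the Alr+ wild-type control, in 384-well plates with Prestwick library compounds at 0.1 mM and 1% DMSO, across arabinose induction levels of 1E3 to 1E7 nM. Growth is read as OD600 after 10 h at 37 °C in triplicate biological replicates.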

Test [2] deals with E. coli TESEC Mtb Alr. The note with it: compound 0.1 mM. The protocol:
as §1

The subject of test [3] is E. coli TESEC Mtb Asd. The conditions noted are these: compound 0.1 mM. The procedure:
(§2)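 TESEC E. coli strains in which the native enzyme is deleted and replaced by arabinose-inducible Mtb Asd, DapB, CysH or TrpD, each grown in its selective medium. Strains were screened against the Prestwick library at 0.1 mM and 1% DMSO in 384-well format at low and high arabinose induction. Growth is read as OD600 after 10 h in triplicate.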

The test system of test [4] is E. coli TESEC Mtb DapB. The note with it: compound 0.1 mM. The protocol:
as §2

Test [5] concerns E. coli TESEC Alr+ wild-type control. The note with it: compound 0.1 mM; raw OD600 reference: median of DMSO wells 0.49, cell-free background 0.052. The procedure: (§3)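 TESEC Mtb Alr E. coli (ΔaraC ΔtolC ΔentC Δalr ΔdadX, arabinose-inducible Mtb Alr) or the Alr+ wild-type control strain, grown in defined M9-fructose medium without D-alanine in 96-well plates with Prestwick library compounds at 0.1 mM and 1% DMSO. Low Alr induction is 0.1 µM arabinose and high induction is 10 mM arabinose.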

For test [6], the system named is E. coli TESEC Mtb Alr. The note with it: compound 0.1 mM. The protocol:
as §3
This is another data set of the same source.

The mark [7] stands for this setting: arabinose 1000 nM, raw OD600 reference: median of DMSO wells 0.294, cell-free background 0.041.
Where [8] appears, read: arabinose 10000 nM, raw OD600 reference: median of DMSO wells 0.264, cell-free background 0.041.
The mark [9] stands for this setting: arabinose 100000 nM, raw OD600 reference: median of DMSO wells 0.201, cell-free background 0.041.
[10] abbreviates: arabinose 1000000 nM, raw OD600 reference: median of DMSO wells 0.193, cell-free background 0.041.
Where [11] appears, read: arabinose 10000000 nM, raw OD600 reference: median of DMSO wells 0.146, cell-free background 0.041.
Setting [12] is: arabinose induction (level): High, raw OD600 reference: median of DMSO wells 0.331, cell-free background 0.041.
The mark [13] stands for this setting: arabinose induction (level): Low, raw OD600 reference: median of DMSO wells 0.417, cell-free background 0.041.
Setting [14] is: arabinose induction (level): High, raw OD600 reference: median of DMSO wells […], cell-free background 0.041.
Setting [15] is: arabinose induction (level): Low, raw OD600 reference: median of DMSO wells 0.227, cell-free background 0.041.
Setting [16] is: arabinose 100 nM, raw OD600 reference: median of DMSO wells 0.413, cell-free background 0.052.
Setting [17] is: arabinose 10000000 nM, raw OD600 reference: median of DMSO wells […], cell-free background 0.052.

Structures can show the parent of a compound that is named as a salt. ± gives the standard deviation of the averaged measurements.

For `Oc1cc(Cl)ccc1Oc1ccc(Cl)cc1Cl` [Triclosan], the growth came to 0.0414 ± 0.0012 in test [1]; 0.0413 ± 0.0016 in test [2] (setting [7]); 0.04137 ± 0.00025 in test [2] (setting [8]); 0.04127 ± 0.00015 in test [2] (setting [9]); 0.0423 ± 0.0022 in test [2] (setting [10]); 0.04107 ± 0.00021 in test [2] (setting [11]). Also, the growth was determined as 0.0494 ± 0.0062 in test [3] (setting [12]); 0.04643 ± 0.00015 in test [3] (setting [13]); 0.0466 ± 0.0004 in test [4] (setting [14]); 0.0475 ± 0.0016 in test [4] (setting [15]); 0.0516 ± 0.0015 in test [5]; 0.052 ± 0.0048 in test [6] (setting [16]). Further, in test [6] (setting [17]), the growth is 0.054 ± 0.001.

As to `C[C@]12N[C@H](Cc3ccccc31)c1ccccc12` [Dizocilpine maleate], the growth in test [1] was determined as 0.2374 ± 0.0019; in test [2] (setting [7]), 0.286 ± 0.009; in test [2] (setting [8]) it was 0.273 ± 0.0096; in test [2] (setting [9]), 0.158 ± 0.014; in test [2] (setting [10]) it was 0.123 ± 0.0042; in test [2] (setting [11]), 0.134 ± 0.0024. Besides, the growth in test [3] (setting [12]) came to 0.179 ± 0.014; in test [3] (setting [13]), 0.415 ± 0.059; in test [4] (setting [14]), 0.179 ± 0.019; in test [4] (setting [15]), 0.18 ± 0.012; in test [6] (setting [16]), 0.4169 ± 0.0029; in test [6] (setting [17]), 0.304 ± 0.01.

Take `C[C@]12CC[C@@H](O)C[C@H]1CC[C@@H]1[C@@H]2CC[C@]2(C)C(=O)CC[C@@H]12` [3-alpha-Hydroxy-5-beta-androstan-17-one]: the growth in test [1] was determined as 0.129 ± 0.0054; in test [2] (setting [7]), 0.135 ± 0.0032; in test [2] (setting [8]), 0.114 ± 0.0066; in test [2] (setting [9]), 0.131 ± 0.015; in test [2] (setting [10]) it was 0.0604 ± 0.00044; in test [2] (setting [11]), 0.0824 ± 0.00098. Besides, the growth in test [3] (setting [12]) came to 0.118 ± 0.0061; in test [3] (setting [13]), 0.171 ± 0.018; in test [4] (setting [14]), 0.122 ± 0.0084; in test [4] (setting [15]), 0.135 ± 0.013; in test [5] it was 0.262 ± 0.011; in test [6] (setting [16]) it was 0.354 ± 0.027. Besides, in test [6] (setting [17]), the growth was 0.0844 ± 0.0097.

Consider `CC(=O)[C@H]1CC[C@H]2[C@@H]3CC[C@H]4C[C@H](O)CC[C@]4(C)[C@H]3C(=O)C[C@]12C` [Alfaxalone], for which the growth in test [1] turned out to be 0.1302 ± 0.0013; in test [2] (setting [7]), 0.162 ± 0.0069; in test [2] (setting [8]), 0.21 ± 0.0045; in test [2] (setting [9]), 0.108 ± 0.0044; in test [2] (setting [10]), 0.101 ± 0.0035; in test [2] (setting [11]), 0.0965 ± 0.0034. Besides, the growth was determined as 0.161 ± 0.045 in test [3] (setting [12]); 0.275 ± 0.038 in test [3] (setting [13]); 0.155 ± 0.031 in test [4] (setting [14]); 0.203 ± 0.028 in test [4] (setting [15]); 0.3696 ± 0.00096 in test [6] (setting [16]); 0.192 ± 0.015 in test [6] (setting [17]).

`NC(=O)OCCCc1ccccc1` [Phenprobamate]: the growth was 0.219 ± 0.0026 in test [1]; 0.274 ± 0.0083 in test [2] (setting [7]); 0.258 ± 0.011 in test [2] (setting [8]); 0.183 ± 0.018 in test [2] (setting [9]); 0.192 ± 0.012 in test [2] (setting [10]); 0.138 ± 0.0065 in test [2] (setting [11]). Also, the growth was 0.31 ± 0.11 in test [3] (setting [12]); 0.323 ± 0.063 in test [3] (setting [13]); 0.197 ± 0.023 in test [4] (setting [14]); 0.215 ± 0.024 in test [4] (setting [15]); 0.562 ± 0.087 in test [5]; 0.421 ± 0.011 in test [6] (setting [16]). For the same compound, the growth in test [6] (setting [17]) stood at 0.352 ± 0.02.

On to `COc1cc2c(c(OC)c1OC)-c1ccc(OC)c(=O)cc1[C@@H](NC(C)=O)CC2` [Colchicine], for which the growth turned out to be 0.226 ± 0.0076 in test [1]; 0.262 ± 0.034 in test [2] (setting [7]); 0.267 ± 0.0042 in test [2] (setting [8]); 0.204 ± 0.025 in test [2] (setting [9]); 0.185 ± 0.0039 in test [2] (setting [10]); 0.144 ± 0.0049 in test [2] (setting [11]). Moreover, the growth came to 0.276 ± 0.063 in test [3] (setting [12]); 0.355 ± 0.1 in test [3] (setting [13]); 0.204 ± 0.018 in test [4] (setting [14]); 0.228 ± 0.035 in test [4] (setting [15]); 0.423 ± 0.038 in test [6] (setting [16]); 0.322 ± 0.0069 in test [6] (setting [17]).

As to `C[N+]1(C)CCCC(OC(=O)C(O)(c2ccccc2)c2ccccc2)C1` (centres undefined) [Mepenzolate bromide], the growth in test [1] came out at 0.235 ± 0.006; in test [2] (setting [7]), 0.307 ± 0.016; in test [2] (setting [8]) it was 0.258 ± 0.0015; in test [2] (setting [9]), 0.203 ± 0.022; in test [2] (setting [10]), 0.179 ± 0.0065; in test [2] (setting [11]), 0.137 ± 0.0056. The growth in test [3] (setting [12]) is 0.307 ± 0.038; in test [3] (setting [13]), 0.461 ± 0.02; in test [4] (setting [14]) it was 0.188 ± 0.0063; in test [4] (setting [15]), 0.226 ± 0.009; in test [6] (setting [16]), 0.405 ± 0.0053; in test [6] (setting [17]) it was 0.345 ± 0.014.

With `O=P1(NCCCl)OCCCN1CCCl` (centres undefined) [Ifosfamide], the growth in test [1] came to 0.233 ± 0.012; in test [2] (setting [7]), 0.301 ± 0.027; in test [2] (setting [8]), 0.2741 ± 0.0022; in test [2] (setting [9]), 0.175 ± 0.022; in test [2] (setting [10]), 0.192 ± 0.0026; in test [2] (setting [11]) it was 0.137 ± 0.0089. In addition, the growth in test [3] (setting [12]) is 0.374 ± 0.074; in test [3] (setting [13]), 0.48 ± 0.032; in test [4] (setting [14]) it was 0.204 ± 0.0083; in test [4] (setting [15]) it was 0.222 ± 0.026; in test [6] (setting [16]), 0.417 ± 0.011; in test [6] (setting [17]), 0.359 ± 0.01.
